Results on seven molecules are retold here after PubChem BioAssay.

Activity calls are given as the source filed them.

The nature of experiment [1]: optical density shifts of acrAB sulA E. coli – strain DRC41, OD650, 48 h, E. coli filamentation inducer project, primary screen (AID 1152).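 Note: E. coli MC1000 strain DRC41 lacking acrAB efflux pump and sulA.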 Conditions: higher = more signal, called active from +8 up or from −8 down.
A short description of experiment [2]: probe aLefty1 binding on compound microarray – biochemical, small-molecule microarray, 635/667 nm fluorescence, primary screen (AID 1153).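 Note: score merges spot fluorescence with signal-to-noise ratio from the scanned slide images.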 Conditions: higher = more signal.
The nature of experiment [3]: plasmodial surface anion channel blockers, osmotic lysis – cell-based, P. falciparum Indochina, OD700, 1 h, primary screen (AID 1154). Conditions: P. falciparum Indochina infected RBC osmotic lysis, higher = more signal, called active from +8 up or from −8 down.
Experiment [4] can be described thus: plasmodial surface anion channel blockers, osmotic lysis – cell-based, P. falciparum Indochina, OD700, 2 h, primary screen (AID 1155).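 Note: lysis reports solute entry through the parasite surface anion channel PSAC.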 Conditions: P. falciparum Indochina infected erythrocytes, higher = more signal, called active from +8 up or from −8 down.
Experiment [5] can be described thus: changes in parasitized red cell lysis, either direction – P. falciparum Indochina, OD700, 3 h, PSAC antagonist project, primary screen (AID 1156). The note with it: P. falciparum-infected erythrocytes, osmotic lysis, higher = more signal, called active from +8 up or from −8 down.
Experiment [6] is described as follows: plasmodial surface anion channel blockers, osmotic lysis – cell-based, P. falciparum Indochina, OD700, 18 h, primary screen (AID 1157). The note with it: P. falciparum Indochina infected erythrocytes, osmotic lysis OD700, 18 h; higher = more signal, called active from +8 up or from −8 down.
A short description of experiment [7]: S6 kinase pathway phospho-S6 level changes – cell-based, A549, cytoblot, luminescence, serum-stimulated, primary screen (AID 1158).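 Note: serum-stimulated A549 lung adenocarcinoma cells; signal is phosphorylated S6 detected by cytoblot immunostaining with HRP secondary.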 The note with it: 5 h, higher = more signal.
Experiment [8] deals with NADPH oxidase 2 (Homo sapiens) (UniProt P04839). Nature of the experiment: compounds shifting NOX2 Amplex Red fluorescence – cell-based, HEK293-NOX2, PMA-stimulated, NOX inhibitor project, primary screen (AID 1159). Note: test concentration not given here. Conditions: 45 min, higher = more signal, called active from +8 up or from −8 down.
NADPH oxidase 2 (Homo sapiens), sequence (P04839 whole entry, looked up): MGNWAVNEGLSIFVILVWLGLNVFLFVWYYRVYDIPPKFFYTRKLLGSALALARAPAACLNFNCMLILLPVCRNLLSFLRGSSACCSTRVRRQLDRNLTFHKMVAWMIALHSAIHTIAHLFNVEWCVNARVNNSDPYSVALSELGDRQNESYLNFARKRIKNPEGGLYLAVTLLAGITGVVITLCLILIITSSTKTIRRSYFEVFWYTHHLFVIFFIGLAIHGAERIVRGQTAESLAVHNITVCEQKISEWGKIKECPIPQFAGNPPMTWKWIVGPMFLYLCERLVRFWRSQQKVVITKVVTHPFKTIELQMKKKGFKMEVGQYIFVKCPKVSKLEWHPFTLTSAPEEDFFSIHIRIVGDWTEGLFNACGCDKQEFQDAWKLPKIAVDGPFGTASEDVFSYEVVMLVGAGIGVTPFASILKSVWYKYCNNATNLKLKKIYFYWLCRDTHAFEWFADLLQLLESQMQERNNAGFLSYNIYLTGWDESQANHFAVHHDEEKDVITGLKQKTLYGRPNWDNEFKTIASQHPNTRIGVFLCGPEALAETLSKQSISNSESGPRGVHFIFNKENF
Experiment [9] addresses NADPH oxidase 4 (Homo sapiens) (UniProt Q9NPH5). As to the kind of experiment: compounds shifting NOX4 Amplex Red fluorescence – cell-based, HEK293-NOX4, tetracycline-induced, NOX inhibitor project, primary screen (AID 1160). Conditions: HEK293-NOX4, Amplex Red H2O2 fluorescence, 45 min; higher = more signal, called active from +8 up or from −8 down.
Experiment [10] has as its target NADPH oxidase 5 (Homo sapiens) (UniProt Q96PH1). As to the kind of experiment: compounds shifting NOX5 Amplex Red fluorescence – cell-based, HEK293-NOX5, NOX inhibitor project, primary screen (AID 1161). The note with it: HEK293-NOX5, ionomycin, 45 min, higher = more signal.
The nature of experiment [11]: compound effects on lung adenocarcinoma cell viability – A549, calcein-AM fluorescence, 48 h, basal, profiling panel (AID 1162). Note: test concentration not given here. The note with it: higher = more signal.
Experiment [12] is described as follows: compound effects on differentiated 3T3-L1 adipocyte viability – cell-based, 3T3-L1 adipocytes, calcein-AM fluorescence, 48 h, basal, profiling panel (AID 1163). Note: test concentration not given here. The note with it: 3T3-L1 adipocytes viability, higher = more signal.
Experiment [13] is described as follows: compound effects on hepatocellular carcinoma cell viability – HepG2, calcein-AM fluorescence, 48 h, basal, profiling panel (AID 1164). Note: test concentration not given here. The note with it: higher = more signal.
A short description of experiment [14]: compound effects on multiple myeloma cell viability – MM1S, calcein-AM fluorescence, 48 h, basal, profiling panel (AID 1165). Note: test concentration not given here. Conditions: higher = more signal.
Experiment [15] in a line: calcein-AM signal in unstimulated myeloma cells – cell-based, calcein-AM fluorescence, 48 h, PK04 Diversity Set, profiling panel (AID 1166).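 Note: cells grown under basal conditions without added stimulus; test concentration not given here.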 The note with it: RPMI8226 myeloma viability, higher = more signal.
A short description of experiment [16]: JC-1 mitochondrial signal, unstimulated HepG2 cells – cell-based, JC-1 fluorescence, 24 h, 100 nL compound, profiling panel (AID 1167). Note: test concentration not given here. The note with it: HepG2 mitochondrial potential, higher = more signal.
A short description of experiment [17]: JC-1 mitochondrial signal, unstimulated adipocytes – cell-based, JC-1 fluorescence, 3T3-L1 adipocytes, 24 h, 100 nL compound, profiling panel (AID 1168). Note: test concentration not given here. The note with it: JC-1 mitochondrial fluorescence, higher = more signal, called active from +8 up or from −8 down.
Experiment [18] is described as follows: JC-1 mitochondrial signal, unstimulated myeloma cells – cell-based, JC-1 fluorescence, RPMI8226, 24 h, 100 nL compound, profiling panel (AID 1169). Note: test concentration not given here. Conditions: JC-1 mitochondrial potential fluorescence, higher = more signal.
Experiment [19] in a line: JC-1 mitochondrial signal, unstimulated MM1S myeloma – cell-based, JC-1 fluorescence, 24 h, 100 nL compound, profiling panel (AID 1170). Note: test concentration not given here. Conditions: MM1S mitochondrial potential, higher = more signal.
The nature of experiment [20]: resazurin metabolic signal in A549 cells – cell-based, resazurin fluorescence, 24 h, PK04 Diversity Set, profiling panel (AID 1171). Note: test concentration not given here. Conditions: A549 viability, higher = more signal, called active from +8 up or from −8 down. In general terms: The colour change of resazurin is a common sign of viable cells or microbes.

NADPH oxidase 5 (Homo sapiens), sequence (Q96PH1 whole entry, looked up): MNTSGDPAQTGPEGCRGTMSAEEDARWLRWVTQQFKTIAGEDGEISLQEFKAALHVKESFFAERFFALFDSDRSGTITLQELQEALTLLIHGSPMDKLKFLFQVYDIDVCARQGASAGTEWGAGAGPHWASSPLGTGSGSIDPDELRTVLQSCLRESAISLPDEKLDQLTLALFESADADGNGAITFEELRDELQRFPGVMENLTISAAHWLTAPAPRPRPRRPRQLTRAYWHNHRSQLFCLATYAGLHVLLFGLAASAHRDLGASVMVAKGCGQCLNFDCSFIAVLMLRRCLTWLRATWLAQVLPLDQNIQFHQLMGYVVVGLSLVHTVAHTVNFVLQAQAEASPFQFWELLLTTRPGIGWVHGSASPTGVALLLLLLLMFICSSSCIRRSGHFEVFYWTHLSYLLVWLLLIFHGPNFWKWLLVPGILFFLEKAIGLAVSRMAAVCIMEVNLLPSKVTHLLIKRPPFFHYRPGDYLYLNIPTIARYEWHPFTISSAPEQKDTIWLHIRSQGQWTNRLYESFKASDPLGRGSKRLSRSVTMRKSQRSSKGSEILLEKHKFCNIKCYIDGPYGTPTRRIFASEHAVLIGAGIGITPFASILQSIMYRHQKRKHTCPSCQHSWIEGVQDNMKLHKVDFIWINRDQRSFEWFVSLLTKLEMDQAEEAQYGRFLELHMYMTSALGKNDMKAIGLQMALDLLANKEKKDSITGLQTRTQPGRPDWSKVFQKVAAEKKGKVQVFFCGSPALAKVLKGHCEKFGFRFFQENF
NADPH oxidase 4 (Homo sapiens), sequence (Q9NPH5 whole entry, looked up): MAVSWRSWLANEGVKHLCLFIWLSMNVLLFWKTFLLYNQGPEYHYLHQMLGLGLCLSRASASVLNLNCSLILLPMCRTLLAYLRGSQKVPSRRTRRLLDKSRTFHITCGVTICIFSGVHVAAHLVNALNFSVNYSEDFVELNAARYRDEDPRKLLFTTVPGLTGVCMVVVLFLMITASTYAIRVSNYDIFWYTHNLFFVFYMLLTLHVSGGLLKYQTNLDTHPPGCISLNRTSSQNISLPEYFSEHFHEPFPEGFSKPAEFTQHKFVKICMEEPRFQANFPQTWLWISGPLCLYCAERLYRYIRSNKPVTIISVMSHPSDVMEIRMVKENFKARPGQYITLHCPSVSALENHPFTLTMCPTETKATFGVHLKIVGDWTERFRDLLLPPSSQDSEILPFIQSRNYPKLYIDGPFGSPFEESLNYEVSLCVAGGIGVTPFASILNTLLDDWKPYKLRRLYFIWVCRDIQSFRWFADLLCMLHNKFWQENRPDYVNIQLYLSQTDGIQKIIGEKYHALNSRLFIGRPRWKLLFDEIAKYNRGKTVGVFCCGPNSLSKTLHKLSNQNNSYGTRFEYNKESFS

`C=CCC(OC(C)=O)[C@@H]1[C@@H](N(Cc2ccc(-c3cccc(C(F)(F)F)c3)o2)C(=O)Cc2ccc(F)cc2)c2cc(OCCCO)ccc2N1C(=O)c1ccc2ccccc2c1` (stereo not given in full): the z-score in [1] was -0.353 (inactive); in experiment [3], 0.05 (inactive); in experiment [4], -0.213 (inactive); in [5] it was 0.337 (inactive); in experiment [6], 0.161 (inactive); in [7], 0.531. Moreover, the z-score in experiment [8] is -2.05 (inactive); in experiment [9] it was 0.631 (inactive); in [10] it was 0.0399; in experiment [11] it was -0.292; in experiment [12], 0.499; in experiment [13], 0.966. Further, the z-score in experiment [14] was 0.353; in experiment [15], 0.366; in [16], 2.03; in [17], 0.294 (inactive); in experiment [18], -0.793; in experiment [19] it was 0.251. The z-score in experiment [20] was 0.116 (inactive). In experiment [2], this molecule gave a composite z-score of 0.0732.

Consider `COCCOC(=O)N1C(=O)[C@@]2(c3cc(C#CC4(O)CCCCCC4)ccc31)[C@H](c1ccc(OCCO)cc1)N1[C@H](c3ccccc3)[C@H](c3ccccc3)OC(=O)[C@H]1[C@@H]2C(N)=O`, for which the z-score in experiment [1] is -0.137 (inactive); in [3], 4.19 (inactive); in [4] it was 1.89 (inactive); in [5], 0.295 (inactive); in [6], 0.999 (inactive); in experiment [7], -0.485. In addition, the z-score is 1.82 (inactive) in experiment [8]; 0.847 (inactive) in experiment [9]; -0.305 in experiment [10]; -0.29 in experiment [11]; 0.902 in experiment [12]; -1.52 in experiment [13]. Besides, the z-score in experiment [14] was -3.04; in experiment [15], -3.86; in experiment [16], -2.03; in [17] it was -0.408 (inactive); in experiment [18], -0.814; in experiment [19], -1.21. Also, in experiment [20], the z-score is -0.933 (inactive). This molecule showed a composite z-score in experiment [2] of 0.223.

For `C=CC[C@@]1(C(=O)N(C)C)N=C(c2ccc(OCCCO)cc2)O[C@@H]1c1ccccc1`, the z-score in experiment [1] was -0.463 (inactive); in experiment [3] it was 24 (active); in [4], 5.44 (inactive); in [5], 0.549 (inactive); in [6] it was 1.13 (inactive); in experiment [7], -0.342. For the same molecule, the z-score in experiment [8] was -0.315 (inactive); in experiment [9], 0.723 (inactive); in experiment [10], -0.651; in experiment [11] it was -0.511; in [12], -0.681; in experiment [13], -0.815. For the same molecule, the z-score is -1.01 in experiment [14]; 0.127 in experiment [15]; -0.644 in experiment [16]; -0.895 (inactive) in experiment [17]; -0.305 in [18]; -0.491 in experiment [19]. Further, in experiment [20], the z-score is 0.79 (inactive). This molecule displayed a composite z-score in [2] of 0.123.

Regarding `O=C1C2C=CC(C(O)c3cccc(O)c3)N(Nc3ccccc3F)C2C(=O)N1c1ccccc1` (stereo not given), the z-score in [1] is 0.906 (inactive); in experiment [3], 9.49 (active); in experiment [4], 1.43 (inactive); in experiment [5] it was 0.868 (inactive); in experiment [6], 0.0443 (inactive); in [7] it was 3. Besides, the z-score in [8] was -4.98 (inactive); in experiment [9], -5.16 (inactive); in [10], -6.27; in [11], -0.769; in experiment [12], 0.906; in experiment [13], -1.28. For the same molecule, the z-score in [14] was -1.95; in experiment [15], -1.9; in [16], -1.66; in experiment [17], -1.85 (inactive); in [18], 0.742; in [19], -1.64. The z-score in experiment [20] is 0.249 (inactive). Also, in experiment [2], the composite z-score was 0.137.

In the case of `CC(C)CNC(=O)[C@@H]1c2ccccc2C(=O)N(Cc2ccccc2Cl)[C@H]1c1ccc(CO)cc1`, the z-score in experiment [1] was 0.244 (inactive); in experiment [3] it was 2.54 (inactive); in experiment [4] it was 0.526 (inactive); in experiment [5] it was 0.531 (inactive); in experiment [6], 0.181 (inactive); in experiment [7], 0.279. Further, the z-score in [8] was -0.451 (inactive); in experiment [9], 0.16 (inactive); in [10], -1.75; in experiment [11] it was -0.103; in experiment [12] it was 0.187; in experiment [13] it was -0.228. Further, the z-score is -0.242 in experiment [14]; -0.183 in [15]; 1.01 in experiment [16]; -0.0284 (inactive) in experiment [17]; 0.13 in experiment [18]; 0.438 in [19]. Moreover, the z-score in experiment [20] was 0.914 (inactive). The composite z-score in experiment [2] is -0.133.

As to `COC(=O)[C@@]1(Cc2ccccc2CN=[N+]=[N-])COC(c2ccc(OCCCO)cc2)=N1`, the z-score was -0.156 (inactive) in experiment [1]; 23.8 (active) in experiment [3]; 9.9 (active) in experiment [4]; 4.61 (inactive) in experiment [5]; 0.959 (inactive) in experiment [6]; 0.202 in experiment [7]. The z-score in experiment [8] was -3.07 (inactive); in [9], -0.519 (inactive); in [10], -3.18; in [11], -1.19; in [12] it was -0.19; in [13], -0.891. For the same molecule, the z-score is -3.53 in experiment [14]; -0.691 in experiment [15]; -2.15 in [16]; -0.428 (inactive) in experiment [17]; -1.01 in experiment [18]; 0.515 in [19]. Further, the z-score in experiment [20] was -0.657 (inactive). This molecule also registered a composite z-score in experiment [2] of 0.2.

For `NCCCC[C@@H]1NC(=O)[C@H]2C[C@@H](C(=O)NCc3ccc(F)cc3)[C@@H](c3cccc(OCCO)c3)N2C1=O`, the z-score is -0.405 (inactive) in experiment [1]; -0.591 (inactive) in experiment [3]; 0.157 (inactive) in experiment [4]; -0.805 (inactive) in [5]; 0.274 (inactive) in experiment [6]; -0.325 in experiment [7]. Moreover, the z-score is 1.88 (inactive) in [8]; 0.647 (inactive) in experiment [9]; 0.582 in experiment [10]; 0.172 in experiment [11]; -0.716 in [12]; 1.13 in experiment [13]. In addition, the z-score is -0.893 in [14]; -0.259 in experiment [15]; -2.23 in experiment [16]; 0.13 (inactive) in experiment [17]; -0.968 in [18]; -0.894 in experiment [19]. Further, the z-score in experiment [20] was 0.858 (inactive). Besides, in experiment [2], the composite z-score was determined as 0.254.
